Reference: paper PMC11062922 (Nature Chemical Biology, 2023)
Where two headings read alike, the source gives them in different places.

Assays:
[1] = tested on: MAP4K2; details: read-out: apparent Kd, n = 1
[2] = tested on: MARK3; details: read-out: apparent Kd, n = 1
[3] = compound concentrations:100 nM and 1000 nM (sheet 'Lestaurtinib' of Supplementary Table 1),run:Lestaurtinib_02364_R3,Plate:MR002
[4] = compound concentrations:100 nM and 1000 nM (sheet 'Lestaurtinib' of Supplementary Table 1),run:Lestaurtinib_02367_R2,Plate:MR003
[5] = compound concentrations:100 nM and 1000 nM (sheet 'Lestaurtinib' of Supplementary Table 1),run:Lestaurtinib_02381_R1,Plate:MR004
[6] = compound concentrations:100 nM and 1000 nM (sheet 'Lestaurtinib' of Supplementary Table 1),run:Lestaurtinib_02407_R1,Plate:MR005
[7] = compound concentrations:100 nM and 1000 nM (sheet 'Lestaurtinib' of Supplementary Table 1),run:Lestaurtinib_02407_R2,Plate:MR005
[8] = compound concentrations:100 nM and 1000 nM (sheet 'Lestaurtinib' of Supplementary Table 1),run:Lestaurtinib_02422_R1,Plate:MR006
[9] = compound concentrations:100 nM and 1000 nM (sheet 'Lestaurtinib' of Supplementary Table 1),run:Lestaurtinib_02422_R2,Plate:MR006
[10] = compound concentrations:100 nM and 1000 nM (sheet 'Lestaurtinib' of Supplementary Table 1),run:Lestaurtinib_02437_R3,Plate:MR007
[11] = compound concentrations:100 nM and 1000 nM (sheet 'Lestaurtinib' of Supplementary Table 1),run:Lestaurtinib_02438_R1,Plate:MR008
[12] = compound concentrations:100 nM and 1000 nM (sheet 'Lestaurtinib' of Supplementary Table 1),run:Lestaurtinib_02438_R2,Plate:MR008

Q: Lestaurtinib was tested. Which potency estimated from few doses [1, 3] did it give?
A: 260 nM

Q: What about the potency estimated from few doses [1, 4] of the same substance?
A: 163 nM

Q: And the potency estimated from few doses [1, 5]?
A: 163 nM

Q: And the potency estimated from few doses ([1]; compound concentrations:100 nM and 1000 nM (sheet 'Lestaurtinib' of Supplementary Table 1),run:Lestaurtinib_02381_R3,Plate:MR004)?
A: 229 nM

Q: And the potency estimated from few doses [1, 6]?
A: 134 nM

Q: What about the potency estimated from few doses [1, 7] of the same substance?
A: 149 nM

Q: What about the potency estimated from few doses ([1]; compound concentrations:100 nM and 1000 nM (sheet 'Lestaurtinib' of Supplementary Table 1),run:Lestaurtinib_02407_R3,Plate:MR005) of the same substance?
A: 180 nM

Q: What about the potency estimated from few doses [1, 8] of the same substance?
A: 191 nM

Q: And the potency estimated from few doses [1, 9]?
A: 261 nM

Q: And the potency estimated from few doses ([1]; compound concentrations:100 nM and 1000 nM (sheet 'Lestaurtinib' of Supplementary Table 1),run:Lestaurtinib_02422_R3,Plate:MR006)?
A: 163 nM

Q: What about the potency estimated from few doses [1, 10] of the same substance?
A: 29.8 nM

Q: What about the potency estimated from few doses [1, 11] of the same substance?
A: 151 nM

Q: What about the potency estimated from few doses [1, 12] of the same substance?
A: 277 nM

Q: And the potency estimated from few doses ([1]; compound concentrations:100 nM and 1000 nM (sheet 'Lestaurtinib' of Supplementary Table 1),run:Lestaurtinib_02473_R1,Plate:MR010)?
A: 197 nM

Q: And the potency estimated from few doses ([1]; compound concentrations:100 nM and 1000 nM (sheet 'Lestaurtinib' of Supplementary Table 1),run:Lestaurtinib_02473_R2,Plate:MR010)?
A: 202 nM

Q: What about the potency estimated from few doses ([1]; compound concentrations:100 nM and 1000 nM (sheet 'Lestaurtinib' of Supplementary Table 1),run:Lestaurtinib_02482_R2,Plate:MR011) of the same substance?
A: 222 nM

Q: And the potency estimated from few doses ([1]; compound concentrations:100 nM and 1000 nM (sheet 'Lestaurtinib' of Supplementary Table 1),run:Lestaurtinib_02487_R2,Plate:MR012)?
A: 182 nM

Q: What about the potency estimated from few doses ([1]; compound concentrations:100 nM and 1000 nM (sheet 'Lestaurtinib' of Supplementary Table 1),run:Lestaurtinib_02487_R3,Plate:MR012) of the same substance?
A: 244 nM

Q: What about the potency estimated from few doses ([1]; compound concentrations:100 nM and 1000 nM (sheet 'Lestaurtinib' of Supplementary Table 1),run:Lestaurtinib_02496_R1,Plate:MR013) of the same substance?
A: 231 nM

Q: What about the potency estimated from few doses ([1]; compound concentrations:100 nM and 1000 nM (sheet 'Lestaurtinib' of Supplementary Table 1),run:Lestaurtinib_02566_R1,Plate:MR014) of the same substance?
A: 259 nM

Q: What about the potency estimated from few doses ([1]; compound concentrations:100 nM and 1000 nM (sheet 'Lestaurtinib' of Supplementary Table 1),run:Lestaurtinib_02566_R2,Plate:MR014) of the same substance?
A: 180 nM

Q: And the potency estimated from few doses ([1]; compound concentrations:100 nM and 1000 nM (sheet 'Lestaurtinib' of Supplementary Table 1),run:Lestaurtinib_02566_R3,Plate:MR014)?
A: 159 nM

Q: And the potency estimated from few doses ([1]; compound concentrations:100 nM and 1000 nM (sheet 'Lestaurtinib' of Supplementary Table 1),run:Lestaurtinib_02572_R1,Plate:MR015)?
A: 196 nM

Q: What about the potency estimated from few doses ([1]; compound concentrations:100 nM and 1000 nM (sheet 'Lestaurtinib' of Supplementary Table 1),run:Lestaurtinib_02572_R3,Plate:MR015) of the same substance?
A: 235 nM

Q: What about the potency estimated from few doses ([1]; compound concentrations:100 nM and 1000 nM (sheet 'Lestaurtinib' of Supplementary Table 1),run:Lestaurtinib_02577_R1,Plate:MR016) of the same substance?
A: 199 nM

Q: And the potency estimated from few doses ([1]; compound concentrations:100 nM and 1000 nM (sheet 'Lestaurtinib' of Supplementary Table 1),run:Lestaurtinib_02577_R3,Plate:MR016)?
A: 131 nM

Q: And the potency estimated from few doses ([1]; compound concentrations:100 nM and 1000 nM (sheet 'Lestaurtinib' of Supplementary Table 1),run:Lestaurtinib_02584_R3,Plate:MR017)?
A: 245 nM

Q: And the potency estimated from few doses ([1]; compound concentrations:100 nM and 1000 nM (sheet 'Lestaurtinib' of Supplementary Table 1),run:Lestaurtinib_02601_R2,Plate:MR018)?
A: 153 nM

Q: And the potency estimated from few doses ([1]; compound concentrations:100 nM and 1000 nM (sheet 'Lestaurtinib' of Supplementary Table 1),run:Lestaurtinib_02606_R1,Plate:MR019)?
A: 184 nM

Q: And the potency estimated from few doses ([1]; compound concentrations:100 nM and 1000 nM (sheet 'Lestaurtinib' of Supplementary Table 1),run:Lestaurtinib_02606_R2,Plate:MR019)?
A: 278 nM

Q: What about the potency estimated from few doses ([1]; compound concentrations:100 nM and 1000 nM (sheet 'Lestaurtinib' of Supplementary Table 1),run:Lestaurtinib_02606_R3,Plate:MR019) of the same substance?
A: 191 nM

Q: And the potency estimated from few doses ([1]; compound concentrations:100 nM and 1000 nM (sheet 'Lestaurtinib' of Supplementary Table 1),run:Lestaurtinib_02724_R1,Plate:MR021)?
A: 279 nM

Q: What about the potency estimated from few doses ([1]; compound concentrations:100 nM and 1000 nM (sheet 'Lestaurtinib' of Supplementary Table 1),run:Lestaurtinib_02724_R2,Plate:MR021) of the same substance?
A: 279 nM

Q: What about the potency estimated from few doses ([1]; compound concentrations:100 nM and 1000 nM (sheet 'Lestaurtinib' of Supplementary Table 1),run:Lestaurtinib_02724_R3,Plate:MR021) of the same substance?
A: 269 nM

Q: And the potency estimated from few doses ([1]; compound concentrations:100 nM and 1000 nM (sheet 'Lestaurtinib' of Supplementary Table 1),run:Lestaurtinib_02741_R1,Plate:MR023)?
A: 191 nM

Q: And the potency estimated from few doses ([1]; compound concentrations:100 nM and 1000 nM (sheet 'Lestaurtinib' of Supplementary Table 1),run:Lestaurtinib_02741_R3,Plate:MR023)?
A: 237 nM

Q: What about the potency estimated from few doses ([1]; compound concentrations:100 nM and 1000 nM (sheet 'Lestaurtinib' of Supplementary Table 1),run:Lestaurtinib_02748_R2,Plate:MR024) of the same substance?
A: 289 nM

Q: And the potency estimated from few doses ([1]; compound concentrations:100 nM and 1000 nM (sheet 'Lestaurtinib' of Supplementary Table 1),run:Lestaurtinib_02752_R2,Plate:MR025)?
A: 134 nM

Q: What about the potency estimated from few doses ([1]; compound concentrations:100 nM and 1000 nM (sheet 'Lestaurtinib' of Supplementary Table 1),run:Lestaurtinib_02752_R3,Plate:MR025) of the same substance?
A: 136 nM

Q: And the potency estimated from few doses ([1]; compound concentrations:100 nM and 1000 nM (sheet 'Lestaurtinib' of Supplementary Table 1),run:Lestaurtinib_02765_R2,Plate:MR026)?
A: 199 nM

Q: And the potency estimated from few doses ([1]; compound concentrations:100 nM and 1000 nM (sheet 'Lestaurtinib' of Supplementary Table 1),run:Lestaurtinib_02765_R3,Plate:MR026)?
A: 158 nM

Q: And the potency estimated from few doses ([1]; compound concentrations:100 nM and 1000 nM (sheet 'Lestaurtinib' of Supplementary Table 1),run:Lestaurtinib_02766_R2,Plate:MR027)?
A: 220 nM

Q: What about the potency estimated from few doses ([1]; compound concentrations:100 nM and 1000 nM (sheet 'Lestaurtinib' of Supplementary Table 1),run:Lestaurtinib_02766_R3,Plate:MR027) of the same substance?
A: 231 nM

Q: And the potency estimated from few doses ([1]; compound concentrations:100 nM and 1000 nM (sheet 'Lestaurtinib' of Supplementary Table 1),run:Lestaurtinib_02768_R1,Plate:MR028)?
A: 190 nM

Q: And the potency estimated from few doses ([1]; compound concentrations:100 nM and 1000 nM (sheet 'Lestaurtinib' of Supplementary Table 1),run:Lestaurtinib_02768_R3,Plate:MR028)?
A: 196 nM

Q: What about the potency estimated from few doses ([1]; compound concentrations:100 nM and 1000 nM (sheet 'Lestaurtinib' of Supplementary Table 1),run:Lestaurtinib_02795_R1,Plate:MR022) of the same substance?
A: 199 nM

Q: What about the potency estimated from few doses ([1]; compound concentrations:100 nM and 1000 nM (sheet 'Lestaurtinib' of Supplementary Table 1),run:Lestaurtinib_02795_R2,Plate:MR022) of the same substance?
A: 146 nM

Q: What about the potency estimated from few doses ([1]; compound concentrations:100 nM and 1000 nM (sheet 'Lestaurtinib' of Supplementary Table 1),run:Lestaurtinib_02795_R3,Plate:MR022) of the same substance?
A: 377 nM

Q: What about the potency estimated from few doses ([1]; compound concentrations:100 nM and 1000 nM (sheet 'Lestaurtinib' of Supplementary Table 1),run:Lestaurtinib_02802_R3,Plate:MR029) of the same substance?
A: 290 nM

Q: What about the potency estimated from few doses ([1]; compound concentrations:100 nM and 1000 nM (sheet 'Lestaurtinib' of Supplementary Table 1),run:Lestaurtinib_02896_R2,Plate:MR030) of the same substance?
A: 215 nM

Q: What about the potency estimated from few doses ([1]; compound concentrations:100 nM and 1000 nM (sheet 'Lestaurtinib' of Supplementary Table 1),run:Lestaurtinib_03172_R2,Plate:MR031) of the same substance?
A: 295 nM

Q: And the potency estimated from few doses ([1]; compound concentrations:100 nM and 1000 nM (sheet 'Lestaurtinib' of Supplementary Table 1),run:Lestaurtinib_03172_R3,Plate:MR031)?
A: 235 nM

Q: And the potency estimated from few doses ([1]; compound concentrations:100 nM and 1000 nM (sheet 'Lestaurtinib' of Supplementary Table 1),run:Lestaurtinib_03252_R1,Plate:MR032)?
A: 130 nM

Q: What about the potency estimated from few doses ([1]; compound concentrations:100 nM and 1000 nM (sheet 'Lestaurtinib' of Supplementary Table 1),run:Lestaurtinib_03260_R1,Plate:MR033) of the same substance?
A: 372 nM

Q: What about the potency estimated from few doses ([1]; compound concentrations:100 nM and 1000 nM (sheet 'Lestaurtinib' of Supplementary Table 1),run:Lestaurtinib_03260_R3,Plate:MR033) of the same substance?
A: 228 nM

Q: What about the potency estimated from few doses ([2]; compound concentrations:100 nM and 1000 nM (sheet 'Lestaurtinib' of Supplementary Table 1),run:Lestaurtinib_02364_R1,Plate:MR002) of the same substance?
A: 132 nM

Q: What about the potency estimated from few doses [2, 3] of the same substance?
A: 180 nM

Q: What about the potency estimated from few doses ([2]; compound concentrations:100 nM and 1000 nM (sheet 'Lestaurtinib' of Supplementary Table 1),run:Lestaurtinib_02367_R1,Plate:MR003) of the same substance?
A: 92.8 nM

Q: What about the potency estimated from few doses [2, 4] of the same substance?
A: 160 nM

Q: And the potency estimated from few doses [2, 5]?
A: 132 nM

Q: And the potency estimated from few doses ([2]; compound concentrations:100 nM and 1000 nM (sheet 'Lestaurtinib' of Supplementary Table 1),run:Lestaurtinib_02381_R2,Plate:MR004)?
A: 167 nM

Q: And the potency estimated from few doses [2, 6]?
A: 160 nM

Q: And the potency estimated from few doses [2, 7]?
A: 151 nM

Q: What about the potency estimated from few doses [2, 8] of the same substance?
A: 169 nM

Q: And the potency estimated from few doses [2, 9]?
A: 52.3 nM

Q: And the potency estimated from few doses ([2]; compound concentrations:100 nM and 1000 nM (sheet 'Lestaurtinib' of Supplementary Table 1),run:Lestaurtinib_02437_R1,Plate:MR007)?
A: 151 nM

Q: What about the potency estimated from few doses ([2]; compound concentrations:100 nM and 1000 nM (sheet 'Lestaurtinib' of Supplementary Table 1),run:Lestaurtinib_02437_R2,Plate:MR007) of the same substance?
A: 133 nM

Q: And the potency estimated from few doses [2, 10]?
A: 23.2 nM

Q: What about the potency estimated from few doses [2, 11] of the same substance?
A: 196 nM

Q: What about the potency estimated from few doses [2, 12] of the same substance?
A: 160 nM

Q: And the potency estimated from few doses ([2]; compound concentrations:100 nM and 1000 nM (sheet 'Lestaurtinib' of Supplementary Table 1),run:Lestaurtinib_02443_R1,Plate:MR009)?
A: 202 nM

Q: What about the potency estimated from few doses ([2]; compound concentrations:100 nM and 1000 nM (sheet 'Lestaurtinib' of Supplementary Table 1),run:Lestaurtinib_02443_R2,Plate:MR009) of the same substance?
A: 181 nM
